Shown are actives, neighbours in structure and some others; about 7.5% of the full set was active somewhere.
SMN2 splice enh: increases expression of the SMN2 splice variant; HEK293 SMN2-luciferase splicing reporter, luminescence, 30-36 h; actives 2.8% (n = 210,000); Potency, µM (highest dose often 46.1 µM), without a hit: at the highest dose activity change, positive = activation, most hits filed as activators; note: % of control where 0% means no effect; nearly all actives have a fitted effect of over 55% in size
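qHTS luciferase splicing reporter: luminescence rises when SMN2 exon 7 is included in transfected HEK293 cells. Compound exposure lasted 30-36 h at 37C, with 4.5 mM final sodium butyrate as control, followed by a ONE-Glo read.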
Rab9 prom act: activates the Rab9 promoter; Huh7 Rab9 promoter-luciferase reporter, luminescence, 24 h; Potency, µM (highest dose often 9.22 µM), for the others: top-dose activation, negative = inhibition, hits mostly activators; actives 2.8% (n = 320,000); AID 485297; note: % of control where 0% means no effect; nearly all actives have a fitted effect of over 60% in size
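Luminescence read-out: Huh7 cells stably expressing Rab9-luciferase, treated 24 h with compound at 37 °C, then lysed with luciferase reagent for 10 min at ambient before reading.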
NPC1 promoter act: activates the NPC1 promoter; Huh7 NPC1 promoter luciferase reporter, 24 h; Potency, µM (highest dose often 9.22 µM), without a hit: at the highest dose activation, usual class: activators; actives 2.4% (n = 320,000); AID 485313; note: % of control where 0% means no effect; nearly all actives have a fitted effect of over 60% in size
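NPC1 promoter–luciferase Huh7 cells; 24 h compound; luminescence.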
ELG1 genotox: genotoxicity induction in ELG1-luciferase HEK293T cells | HEK293T ELG1-luciferase reporter, luminescence, 16 h | Potency, µM (titrated, usually from 46 µM), without a hit: at the top dose activity change, positive = activation, actives largely listed as activators | actives 1.3% (n = 330,000); note: % of control where 0% means no effect; nearly all actives have a fitted effect of over 60% in size
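DMSO vehicle served as control against compound-treated ELG1-luciferase HEK293T cells; exposure lasted 16 hr at 37 °C and 5% CO2, followed by ONE-Glo luminescence detection after 30 min.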
FLuc counter: counter-screen for miR-21 project: firefly luciferase inhibitors or activators; actives 6.9% (n = 360,000); purified FLuc, Km substrates, luminescence inhibition; Potency, µM (doses to about 57.5 µM), without a hit: at the top dose activity change, negative = inhibition, hits mostly inhibitors; P08659;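 note: plate controls were vehicle for no effect and reference inhibitor for full effect; nearly all actives have a fitted effect of over 55% in size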
Target sequence (P08659 whole entry, looked up): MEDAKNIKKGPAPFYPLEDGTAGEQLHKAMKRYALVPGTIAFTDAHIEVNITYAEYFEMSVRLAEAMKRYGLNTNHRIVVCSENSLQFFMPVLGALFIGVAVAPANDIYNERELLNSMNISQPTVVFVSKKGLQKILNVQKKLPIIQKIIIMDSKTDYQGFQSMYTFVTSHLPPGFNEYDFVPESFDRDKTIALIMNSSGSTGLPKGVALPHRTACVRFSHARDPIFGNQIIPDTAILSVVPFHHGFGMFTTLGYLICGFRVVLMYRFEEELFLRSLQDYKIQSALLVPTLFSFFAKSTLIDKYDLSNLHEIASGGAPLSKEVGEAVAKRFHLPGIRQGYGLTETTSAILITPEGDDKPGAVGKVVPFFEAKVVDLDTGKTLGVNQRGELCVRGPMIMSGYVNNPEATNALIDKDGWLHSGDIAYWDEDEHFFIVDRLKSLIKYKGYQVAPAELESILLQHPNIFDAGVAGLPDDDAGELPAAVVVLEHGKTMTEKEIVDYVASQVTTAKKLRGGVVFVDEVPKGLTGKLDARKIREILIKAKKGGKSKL
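Purified P. pyralis luciferase (10nM final) with 10uM D-luciferin and 10uM ATP (Km levels) in 50mM Tris acetate pH 7.5, 10mM Mg acetate, 0.01% Tween-20, 0.05% BSA; qHTS 6-point titration, ~60 µM downward; luminescence read.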
Numbers without * were called inactive; ? = inconclusive; . = no result given; [ ] = another dose, or the depositor's remark. Calls come from the whole dose curve; as a rule, active = well fitted curve in the direction sought with a large enough effect; inconclusive = small, poorly fitted or top-dose-only effect, or another doubt; inactive = no such curve, though single readings can be large; an effect the other way counts as inactive or inconclusive. Potency is the fitted concentration of half-maximal effect.

SMILES	SMN2 splice enh	Rab9 prom act	NPC1 promoter act	ELG1 genotox	FLuc counter
COc1cccc(Oc2ccc(C(F)(F)F)cc2N)c1	-14%[1.84 µM]	7%	5%	?	24µM*
CC1CCCCN1S(=O)(=O)c1ccc(C(=O)Nc2sccc2C(N)=O)cc1 (configuration not stated)	20µM*	?	?	?	21µM*
O=C(c1cc2ccccc2oc1=O)N(Cc1cccs1)C1CCS(=O)(=O)C1 (configuration not stated)	17%	?	30%	18µM*	19µM*
O=C1N=c2ccccc2=C1c1sc(Nc2cccc(O)c2)nc1O	.	5%	15%	16%	19µM*
N/C(=N\OC(=O)C1CCCCC1)c1ccncc1	.	-3%	3%	10%	?
CCc1ccc(C2CC(=O)c3c([nH]c(C(=O)OCCOc4ccccc4)c3C)C2)cc1 (configuration not stated)	-10%	.	.	.	-3%
CN(C)/C=C(\C#N)C(=O)N/N=C/c1ccc(F)cc1	5%	10%	10%	4%	17µM*
O=C1/C(=C/c2cccs2)N=C(c2cccs2)N1Nc1ccccc1	-7%	10%	-3%	2%	24µM*
CC(C)C[C@H](NC(=O)N1CC(=O)Nc2ccccc21)C(=O)N1CCC(C(=O)O)CC1	.	0%	-1%	-1%	2%
O=C(O)c1ccccc1-c1ccc(/C=C2\SC(=O)N(c3ccccc3)C2=O)o1	.	2µM*	2.5µM*	?	13µM*
COC(=O)/C=c1/sc2n(c1=O)CCN=2	-8%	1%	0%	0%	2%
COCCn1c(C)cc(C(=O)COC(=O)c2ccc(S(=O)(=O)N(C)C)cc2)c1C	.	.	.	4%	.
COc1ccccc1C(=O)Nc1nc(-c2cccs2)c(NC(C)=O)s1	?	?	19%	9.2µM*	0.76µM*
Nc1nc(N)c(N=Nc2ccc(C(=O)O)cc2)c(N)n1	.	16%	-2%	0%	-17%
C/C(=N\Nc1nc(-c2ccccc2O)nc2ccccc12)c1ccccc1	.	17%	15%	0%	?
Cc1ccc2c(c1)N(CC(=O)N1CCCCCC1)C(=O)C(C)O2 (configuration not stated)	.	-2%	-1%	3%	4%
O=C(O)C[C@H](NC(=O)CP(=O)(O)O)C(=O)O.[NH-][C@@H]1CCCC[C@@H]1[NH-].[Pt]	2.5µM*	.	.	.	.
Nc1c(C(=O)N2CCCCC2)sc2nc3c(cc12)CCCC3	.	2.8µM*	2.5µM*	6.5µM*	6.7µM*
S=C(N/N=C/c1ccc(Br)cc1)N1CCCCC1	.	0.89µM*	4µM*	?	27µM*
O=C(Nc1ccccc1-c1ccccc1)C12CC3CC(CC(C3)C1)C2	-20%	4%	3%	3%	?
O=C(Nc1cc([N+](=O)[O-])ccc1O)c1ccc2c(c1)C(=O)N(Cc1ccco1)C2=O	.	4µM*	4µM*	3%	?
O=C(Cc1ccccc1)Nc1ccc2[nH]ncc2c1	.	1%	9%	-5%	-18%
N#C/C(=C\c1ccc(C#N)cc1)C(=O)c1ccccc1	.	-2%	5%	6%	?
O=C(N/N=C\c1cccc(Cl)c1)c1n[nH]c2c1CCCC2	13µM*	0.71µM*	2.5µM*	?	1.7µM*
Cc1cc(C)c2cc3c(N)c(C(=O)N4CCOCC4)sc3nc2c1	.	?	?	8%	11µM*
SMILES	SMN2 splice enh	Rab9 prom act	NPC1 promoter act	ELG1 genotox	FLuc counter
Oc1ccc(-c2csc(Nc3ccccn3)n2)c(O)c1	.	3.2µM*	1.8µM*	9.2µM*	4.8µM*
CC1CCN(S(=O)(=O)c2ccc3c(c2)N(CC(=O)NC(C)C)C(=O)CO3)CC1	.	.	.	.	1%
O=C(O)c1cccc(NC(=O)c2ccc(COc3ccc(Cl)cc3)cc2)c1	.	3.2µM*	?	8%	6µM*
Cc1ncc([N+](=O)[O-])n1CC(=O)Nc1ccc(F)cc1F	.	4%	-2%	4%	1%
C=CCSc1nnc(-c2cccnc2)o1	?	2%	-2%	?	-3%
O=C(COc1ccc2ccccc2c1)NC1CC(=O)N(c2cccc(F)c2)C1 (configuration not stated)	.	.	.	.	-2%
O=C(N/N=C/c1cccc2ccccc12)c1cc2ccccc2o1	.	1%	0%	0%	?
